Results from PubChem BioAssay (Tox21).
Inconclusive results are not listed. Calls of active or inactive are those of the source. Unless noted, the call rests on the fitted dose curve; in most records, active means well fitted curve in the direction sought with a large enough effect in the repeat runs; inconclusive means weak or mixed curves; inactive means no such curve, though single readings can be large; an effect the other way counts as inactive or inconclusive.

Experiments:
[1] = target: Luciferin 4-monooxygenase (Photinus pyralis) (UniProt P08659); test: qHTS assay to identify small molecule inhibitors of firefly luciferase (AID 1224835); further: nearly all actives have a fitted effect of over 25% in size; further: potency means the concentration at half of the fitted maximal effect
Luciferin 4-monooxygenase (Photinus pyralis), sequence (P08659 whole entry, looked up): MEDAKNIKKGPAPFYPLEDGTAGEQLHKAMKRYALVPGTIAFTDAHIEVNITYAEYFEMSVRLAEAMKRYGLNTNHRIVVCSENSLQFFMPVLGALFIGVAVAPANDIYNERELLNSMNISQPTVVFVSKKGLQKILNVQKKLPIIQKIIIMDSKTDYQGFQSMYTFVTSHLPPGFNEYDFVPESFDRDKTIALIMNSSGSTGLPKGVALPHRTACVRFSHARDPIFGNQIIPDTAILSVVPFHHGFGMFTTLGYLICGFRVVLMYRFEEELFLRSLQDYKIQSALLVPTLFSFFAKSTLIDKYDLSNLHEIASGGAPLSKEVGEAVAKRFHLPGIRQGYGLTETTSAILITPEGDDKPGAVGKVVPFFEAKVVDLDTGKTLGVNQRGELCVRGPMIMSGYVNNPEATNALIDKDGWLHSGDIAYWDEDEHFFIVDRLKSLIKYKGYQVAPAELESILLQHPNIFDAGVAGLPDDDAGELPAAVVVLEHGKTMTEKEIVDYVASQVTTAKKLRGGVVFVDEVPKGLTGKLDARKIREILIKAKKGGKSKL
In short: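 Quantitative HTS format; KM concentrations of both substrates. Purified P. pyralis FLuc activity quantified from luminescence images.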

[2] = qHTS assay to identify small molecule agonists of the constitutive androstane receptor (CAR) signaling pathway - cell viability counter screen (AID 1224836); further: nearly all actives have a fitted effect of over 45% in size; further: potency means the concentration at half of the fitted maximal effect
In short: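 HepG2 cells stably carrying hCAR and a CYP2B6-2.2kb reporter were plated 4 h, then given compounds at 15 concentrations plus PK11195 (final 0.75 uM). After 23 h at 37 C, viability was read by CellTiter-Fluor fluorescence.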

[3] = qHTS assay to identify small molecule antagonists of the constitutive androstane receptor (CAR) signaling pathway - cell viability counter screen (AID 1224837); further: nearly all actives have a fitted effect of over 45% in size; further: potency means the concentration at half of the fitted maximal effect
In short: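 Counter screen run in HepG2-CYP2B6-hCAR cells: 4 hr settle, compound titration (15 concentrations) with 50 nM CITCO, 23 hr at 37 C/5% CO2, CellTiter-Fluor fluorescence.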

[4] = target: Thyrotropin receptor (Homo sapiens) (UniProt P16473); test: qHTS assay to identify small molecule agonists of the thyroid stimulating hormone receptor (TSHR) signaling pathway (AID 1224843; calls by dose curve; further: nearly all actives have a fitted effect of over 45% in size)
Thyrotropin receptor (Homo sapiens), sequence (P16473 whole entry, looked up): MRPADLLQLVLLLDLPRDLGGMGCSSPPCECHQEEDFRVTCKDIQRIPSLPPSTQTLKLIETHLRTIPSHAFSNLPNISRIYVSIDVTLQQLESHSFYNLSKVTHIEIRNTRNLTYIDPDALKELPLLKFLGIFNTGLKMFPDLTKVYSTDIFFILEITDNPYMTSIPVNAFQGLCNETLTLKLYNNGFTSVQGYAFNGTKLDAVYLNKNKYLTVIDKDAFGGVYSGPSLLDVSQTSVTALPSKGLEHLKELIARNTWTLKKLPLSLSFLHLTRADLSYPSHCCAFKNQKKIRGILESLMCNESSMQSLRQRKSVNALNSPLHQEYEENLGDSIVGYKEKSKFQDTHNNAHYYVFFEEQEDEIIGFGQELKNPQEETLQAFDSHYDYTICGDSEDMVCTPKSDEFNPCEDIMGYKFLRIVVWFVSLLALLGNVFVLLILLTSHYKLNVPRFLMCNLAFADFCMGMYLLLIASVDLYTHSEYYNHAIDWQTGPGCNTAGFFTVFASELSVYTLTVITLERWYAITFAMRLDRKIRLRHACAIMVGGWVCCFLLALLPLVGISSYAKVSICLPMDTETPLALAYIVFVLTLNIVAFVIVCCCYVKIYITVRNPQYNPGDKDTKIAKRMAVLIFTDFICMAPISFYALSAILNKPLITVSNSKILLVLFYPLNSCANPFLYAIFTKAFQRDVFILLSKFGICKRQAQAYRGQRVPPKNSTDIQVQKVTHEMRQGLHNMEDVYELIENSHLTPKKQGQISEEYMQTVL
In short: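 TSHR-expressing HEK293 cells (800 per well) were exposed to compounds for 30 min at room temperature. cAMP was then detected by HTRF competition with cAMP-d2 and anti-cAMP cryptate, read after 1 h at room temperature. Fifteen concentrations, triplicate.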

[5] = qHTS assay to identify small molecule agonists of the hypoxia (HIF-1) signaling pathway - cell viability counter screen (AID 1224844; calls by dose curve; further: nearly all actives have a fitted effect of over 50% in size; further: potency means the concentration at half of the fitted maximal effect)
In short: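 Cells (HRE-bla ME-180, 2,000 per well) sat 5 hrs at 37C, got compound for 17 hrs, were read for CCF4-AM FRET, and were finally lysed with CellTiter-Glo for a 30 min room-temperature luminescence read.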

[6] = qHTS assay to identify small molecule agonists of H2AX (AID 1224845; active means well fitted activation curve with a large enough effect in the signal ratio in the repeat runs, not every such curve was filed as active; the % refers to the signal ratio; further: potency means the concentration at half of the fitted maximal effect)
In short: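 Wild-type CHO-K1 cells plated overnight, then exposed 3 hr at 37C to compounds at 15 concentrations (0.76% DMSO). Lysed, then HTRF anti-pH2AX(S139)-cryptate/anti-H2AX-d2 detection after 24 hr at room temperature; emissions 665 and 620 nm.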

[7] = qHTS assay to identify small molecule agonists of the hypoxia (HIF-1) signaling pathway (AID 1224846; active means well fitted activation curve with a large enough effect in the signal ratio in the repeat runs, not every such curve was filed as active; the % refers to the signal ratio)
In short: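 A low-serum medium (0.5% dialyzed FBS) holding 2,000 HRE-bla ME-180 cells per well is preincubated for 5 hrs, dosed with compounds by pintool, and kept a further 17 hrs at 37C, 5% CO2 before CCF4-AM FRET detection of beta-lactamase.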

[8] = qHTS assay to identify small molecule agonists of H2AX - cell viability counter screen (AID 1224847; calls by dose curve; further: nearly all actives have a fitted effect of over 30% in size; further: potency means the concentration at half of the fitted maximal effect; on activity change, negative = cytotoxicity: top concentration of the series differs between compounds)
In short: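 Wild-type CHO-K1 cells (10% FBS medium) were plated overnight at 37C, exposed to compounds at 15 concentrations for 3 hr at 37C (0.76% DMSO final), and viability was read as CellTiter-Glo luminescence after 30 min at room temperature.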

[9] = qHTS RealTime-Glo MT Cell Viability Assay in HepG2 cells - 24 hour (AID 1224867); further: nearly all actives have a fitted effect of over 50% in size
In short: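 HepG2 cells (600/well) were dispensed with RealTime-Glo reagents, incubated 5 h at 37 °C, then treated with compounds in DMSO for up to 40 h. Nonlytic NanoLuc luminescence reflecting viable cells was read at each stated time point.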

[10] = qHTS RealTime-Glo MT Cell Viability Assay in HEK293 cells - 32 hour (AID 1224868); further: nearly all actives have a fitted effect of over 50% in size; further: potency means the concentration at half of the fitted maximal effect
In short: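 HEK293 cells seeded with NanoLuc/prosubstrate reagent, rested 5 h at 37 C, then dosed and kept at 37 C up to 40 h. Nonlytic real-time luminescence from viable cells read at 0, 8, 16, 24, 32 and 40 h.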

[11] = A CellTox Green Cytotoxicity Assay to monitor cytotoxicity in HEK293 cells - 0 hour (AID 1224869); further: nearly all actives have a fitted effect of over 50% in size
In short: (§1)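 Fluorescence intensity, read at 0, 8, 16, 24, 32 and 40 h of compound treatment, reflected dye binding to DNA of dead HEK293 cells; compounds (23 nL, DMSO) were added 5 h after plating cells with reagent.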

[12] = qHTS RealTime-Glo MT Cell Viability Assay in HepG2 cells - 40 hour (AID 1224870); further: nearly all actives have a fitted effect of over 50% in size
In short: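 HepG2 cells mixed with RealTime-Glo MT reagents (NanoLuc plus cell-permeant prosubstrate) were seeded at 600 cells/well, incubated 5 h at 37 C/5% CO2, then pinned with compounds in DMSO; nonlytic luminescence tracked viability during 40 h treatment.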

[13] = A CellTox Green Cytotoxicity Assay to monitor cytotoxicity in HEK293 cells - 40 hour (AID 1224871); further: nearly all actives have a fitted effect of over 45% in size; further: potency means the concentration at half of the fitted maximal effect
In short: as §1

[14] = target: Nuclear receptor subfamily 1 group I member 3 (Homo sapiens) (UniProt Q14994); test: qHTS assay to identify small molecule antagonists of the constitutive androstane receptor (CAR) signaling pathway (AID 1224838); further: nearly all actives have a fitted effect of over 40% in size
Nuclear receptor subfamily 1 group I member 3 (Homo sapiens), sequence (Q14994 whole entry, looked up): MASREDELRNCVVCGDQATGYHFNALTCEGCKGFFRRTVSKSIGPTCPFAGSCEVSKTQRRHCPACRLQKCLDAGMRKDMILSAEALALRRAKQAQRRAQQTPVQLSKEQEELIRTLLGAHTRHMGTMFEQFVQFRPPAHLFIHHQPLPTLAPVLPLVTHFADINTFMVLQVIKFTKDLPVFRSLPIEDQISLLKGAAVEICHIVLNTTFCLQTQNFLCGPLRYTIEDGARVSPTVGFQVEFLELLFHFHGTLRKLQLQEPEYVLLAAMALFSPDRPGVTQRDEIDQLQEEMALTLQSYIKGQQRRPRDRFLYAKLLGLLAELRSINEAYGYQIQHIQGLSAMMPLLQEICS
In short: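 Cell line: HepG2 double-stable for hCAR and CYP2B6-2.2kb reporter. Agonist: CITCO, 50 nM final. Compounds: 15 concentrations, 24 h, 37 C. Detection: ONE-Glo luminescence.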

[15] = target: Nuclear receptor subfamily 1 group I member 3 (Homo sapiens) (UniProt Q14994); test: qHTS assay to identify small molecule agonists of the constitutive androstane receptor (CAR) signaling pathway (AID 1224839);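 further: HepG2 cells stably carrying human CAR and a CYP2B6 luciferase reporter; nearly all actives have a fitted effect of over 15% in size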
In short: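 HepG2 cells stably expressing hCAR and a CYP2B6-2.2kb luciferase reporter were treated with compounds at 15 concentrations plus 0.75 uM PK11195 (final) for 24 h at 37 C; luminescence was read after ONE-Glo addition.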

[16] = qHTS assay to identify small molecule antagonists of the estrogen related receptor signaling pathway with the pleiotropic PPARgamma coactivator (PGC) from Tox21 10K library (AID 1224841; call rule not given here; further: potency means the concentration at half of the fitted maximal effect)
In short: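 qHTS antagonist format: PGC/ERR cells, 2k/well, compound in DMSO by pin transfer after 6 h attachment, 18 h treatment at 37 C, One-Glo luminescence read at 30 min.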

[17] = qHTS assay to identify small molecule agonists of the estrogen related receptor signaling pathway with the pleiotropic PPARgamma coactivator (PGC) from Tox21 10K library (AID 1224842); further: nearly all actives have a fitted effect of over 15% in size; further: potency means the concentration at half of the fitted maximal effect
In short: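 PGC/ERR reporter cells (NTP line) were seeded 2,000 per well, rested 6 h at 37 C/5% CO2, then pin-dosed with compounds in DMSO for 18 h at 37 C; luciferase read by One-Glo luminescence after 30 min at room temperature.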

[18] = qHTS assay to identify small molecule antagonists of the estrogen related receptor (ERR) signaling pathway from Tox21 library (AID 1224848); further: nearly all actives have a fitted effect of over 50% in size; further: potency means the concentration at half of the fitted maximal effect
In short: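 Cells: ERR line, 2,000/well; 6 h preincubation 37 C/5% CO2. Cpd in DMSO via pin tool; 18 h, 37 C. ONE-Glo, 30 min RT, luminescence.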

[19] = qHTS assay to identify small molecule agonists of the estrogen related receptor (ERR) signaling pathway from Tox21 library (AID 1224849; calls by dose curve; further: nearly all actives have a fitted effect of over 15% in size); details: ERR reporter cell line, ONE-Glo luciferase, 18 h; at 92.4 µM (top of the series) unless noted
In short: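 Screening used an NTP-provided ERR luciferase cell line. Compounds in DMSO were added 6 h after seeding and left 18 h at 37 C before a 30 min ONE-Glo step and luminescence reading.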

[20] = qHTS assay to identify small molecule antagonists of the estrogen related receptor signaling pathway with the pleiotropic PPARgamma coactivator (PGC) from Tox21 10K library - cell viability counter screen (AID 1224840; active means well fitted cell-killing curve with a large enough effect in the repeat runs, not every such curve was filed as active; further: nearly all actives have a fitted effect of over 40% in size)
In short: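 Following seeding of 2,000 PGC/ERR cells/well and 6 hours' incubation, test compounds were delivered in DMSO. The plates then sat 17.5 hours at 37 C before a fluorogenic live-cell protease reagent (CellTiter-Fluor) was read after 30 min.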
On the % scale 0 is the no-effect control and ±100 the full control effect.

CCc1ccc(O)c(C(C)(C)C)c1
inactive: Potency [1] | Potency [2] | Potency [3] | Potency [4] | Potency [5] | Potency [6] | outcome [7] | Potency [9] | Potency [10] | Potency [11] | Potency [12]
active: Potency [8] 101 µM | Potency [13] 38.9 µM

Cc1ccc(CCn2c3c(c4cc(Cl)ccc42)CN(C)CC3)cn1
active: Potency [17] 9.44 µM | activity change, positive = activation [19] 48.3% [at 42.5 µM] | Potency [10] 19 µM
inactive: Potency [1] | Potency [2] | Potency [14] | Potency [15] | Potency [16] | Potency [6] | outcome [7] | Potency [8] | Potency [18] | Potency [9] | Potency [11] | Potency [12] | Potency [13]

NC(=O)c1nc(-c2cccc(-c3cc(F)ccc3OCC(F)(F)C(F)(F)F)c2)n[nH]1
inactive: Potency [1] | Potency [17] | Potency [4] | Potency [6] | activity change, positive = activation [19] -59.7% | Potency [11] | Potency [12]
active: Potency [2] 61.1 µM | Potency [16] 24.3 µM | Potency [8] 101 µM | Potency [18] 17.2 µM

C=CC(=O)OCCN(CC)CC
inactive: Potency [1] | Potency [3] | Potency [14] | Potency [15] | Potency [20] | Potency [4] | Potency [6] | Potency [8] | Potency [9] | Potency [10] | Potency [11] | Potency [12] | Potency [13]

Clc1cc(Cl)c(-c2c(Cl)c(Cl)cc(Cl)c2Cl)cc1Cl
inactive: Potency [1] | Potency [2] | Potency [3] | Potency [16] | Potency [4] | Potency [5] | Potency [6] | outcome [7] | Potency [8] | Potency [18] | activity change, positive = activation [19] 21.1% [at 42.5 µM] | Potency [9] | Potency [11] | Potency [13]

C[Si](C)(C)Cl
inactive: Potency [1] | Potency [3] | Potency [14] | Potency [15] | Potency [20] | Potency [16] | Potency [17] | Potency [4] | Potency [5] | Potency [6] | outcome [7] | Potency [18] | activity change, positive = activation [19] 0.496% | Potency [9] | Potency [10] | Potency [11] | Potency [12] | Potency [13]

CCCCOCC
inactive: Potency [1] | Potency [3] | Potency [14] | Potency [15] | Potency [20] | Potency [16] | Potency [4] | Potency [5] | Potency [6] | outcome [7] | Potency [8] | Potency [18] | activity change, positive = activation [19] -0.464% | Potency [9] | Potency [11] | Potency [12] | Potency [13]

C=CC(C)C#N (configuration not stated)
inactive: Potency [1] | Potency [3] | Potency [14] | Potency [15] | Potency [20] | Potency [6] | outcome [7] | Potency [8] | Potency [9] | Potency [10] | Potency [11] | Potency [12] | Potency [13]

CC1=CCC(=O)O1
inactive: Potency [1] | Potency [3] | Potency [14] | Potency [15] | Potency [20] | Potency [16] | Potency [17] | Potency [4] | Potency [6] | outcome [7] | Potency [8] | Potency [18] | activity change, positive = activation [19] 8.22% | Potency [9] | Potency [10] | Potency [11] | Potency [12] | Potency [13]

Cc1cn[nH]c1
inactive: Potency [1] | Potency [2] | Potency [3] | Potency [4] | Potency [5] | Potency [6] | outcome [7] | Potency [8] | Potency [9] | Potency [10] | Potency [11] | Potency [12] | Potency [13]

S=C(SSSSSSC(=S)N1CCCCC1)N1CCCCC1
active: Potency [1] 6.22 µM | Potency [2] 8.48 µM | Potency [3] 7.56 µM | Potency [5] 3.41 µM | Potency [13] 0.241 µM
inactive: activity change, negative = cytotoxicity [8] -11.5% [at 31.6 µM] | cytotoxicity [11] -0.227% [at 15.8 µM]

CC(C)=CCCC(C)O (configuration not stated)
inactive: Potency [1] | Potency [3] | Potency [14] | Potency [15] | Potency [20] | Potency [16] | Potency [4] | Potency [5] | Potency [6] | outcome [7] | Potency [8] | Potency [18] | activity change, positive = activation [19] 0.538% | Potency [9] | Potency [10] | Potency [11] | Potency [12] | Potency [13]

Clc1ccc(C(Cn2ccnc2)OCc2c(Cl)cccc2Cl)c(Cl)c1 (configuration not stated)
active: Potency [5] 23.9 µM | Potency [18] 26.6 µM | Potency [10] 16.9 µM
inactive: Potency [1] | Potency [2] | Potency [17] | activity change, positive = activation [19] -58.8% [at 42.5 µM] | Potency [12]

CC(C)N=C(N)/N=C(\N)Nc1ccc(Cl)cc1
active: Potency [10] 26.8 µM
inactive: Potency [1] | Potency [2] | Potency [3] | Potency [16] | Potency [17] | Potency [5] | Potency [6] | activity change, positive = activation [19] -24.8% [at 42.5 µM] | Potency [11] | Potency [13]

Oc1c(Br)cc(Br)c2cccnc12
active: Potency [17] 29.8 µM | Potency [6] 55.2 µM | Potency [18] 18.8 µM
inactive: Potency [1] | Potency [2] | Potency [3] | Potency [16] | Potency [4] | activity change, positive = activation [19] -61.3% [at 42.5 µM] | Potency [9] | Potency [11] | Potency [12]
